Screens from PubChem BioAssay.
DT40 TDP1 no CPT – qHTS for Inhibitors of human tyrosyl-DNA phosphodiesterase 1 (TDP1): qHTS in cells in absence of CPT. DT40 Tdp1-/- hTDP1 cells, no CPT, ATP luminescence, 48 h. Potency, µM (series often up to 46.2 µM), inactives show at the highest dose activity change, negative = growth inhibition, hits mostly inhibitors. 420,000 compounds, 15% hits; note: potency is the fitted concentration of half-maximal effect; nearly all actives have a fitted effect of over 55% in size
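No-CPT arm: Tdp1-/-;hTDP1 DT40 cells (400/well) plus compounds, incubated ≥48 hr at 37 °C. Readout CellTiter-Glo luminescence.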
DT40 TDP1 CPT – DT40-hTDP1 cell growth loss with CPT; chicken DT40 Tdp1-/-;hTDP1 cells + 20 nM CPT, ATP luminescence, 48 h; AID 686979; Potency, µM (titrated, usually from 46.2 µM), for the others: at the highest dose activity change, negative = growth inhibition, usual class: inhibitors; 420,000 compounds, 12% hits; note: potency is the fitted concentration of half-maximal effect; nearly all actives have a fitted effect of over 55% in size
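Chicken DT40 Tdp1-/- cells stably complemented with human TDP1 were seeded at 400 cells/well in medium containing 20 nM camptothecin, exposed to pin-transferred compounds, and grown at 37 °C for at least 48 hr. Viability was read as ATP luminescence.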
HT1080NT lethal – kills 2HG-producing HT-1080-NT fibrosarcoma cells | Potency, µM (titrated, usually from 46.1 µM), for the others: at the top dose activity, negative = less viability, most hits filed as cytotoxic | 360,000 compounds, 1.6% hits | AID 686970 | HT-1080-NT fibrosarcoma viability, CellTiter-Glo ATP luminescence, 48 h;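 note: NT is the 2HG producing partner of a matched IDH1 knockdown line; potency is the fitted concentration of half-maximal effect; 0% = DMSO-treated cells and -100% = media-only wells without cells; nearly all actives have a fitted effect of over 55% in size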
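Toxicity toward the 2HG-producing NT line was scored as %Activity, normalised to DMSO and no-cell wells, from CellTiter-Glo luminescence after 48 hours' treatment.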
ELG1 DNA repair – ELG1-dependent DNA repair inhibition; HEK293T ELG1-luciferase reporter, luminescence, 16 h; DNA damage induced by 5-fluorouridine; Potency, µM (top dose mostly 46.1 µM), inactives show at the highest dose activity change, negative = inhibition, usual class: inhibitors; 330,000 compounds, 2.3% hits; AID 504467; note: potency is the fitted concentration of half-maximal effect; nearly all actives have a fitted effect of over 55% in size
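5-Fluorouridine DNA damage + compound/DMSO, 2,000 cells/well, 16 h, 37 °C/5% CO2. ONE-Glo, 30 min RT, luminescence. Readout = decrease in reporter signal.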
IL-1B inflam inh – inflammasome signaling inhibition, IL-1 beta readout. activity change, % at 57.5 µM. THP-1 LPS/ATP IL-1B secretion, AlphaLISA, 16 h; stronger effect = lower value. AID 743279. 360,000 compounds, 4.7% hits; in the data active = activity change below about -50%; inconclusive = mostly about -30% to -49%
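Secreted IL-1B measured by AlphaLISA bead assay after 16 h compound exposure of THP-1 cells; compounds (final up to 57.5 uM) added 1 h before LPS (250 ng/mL) and ATP (1.25 mM) stimulation; lower signal means less secretion.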
HT1080 IDH1KD tx – kills HT-1080 cells with IDH1 knockdown | HT-1080 IDH1 knockdown viability, ATP luminescence, 48 h | 360,000 compounds, 2% hits | Potency, µM (highest dose often 46.1 µM), without a hit: top-dose activity, negative = toxicity, hits mostly cytotoxic;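 note: potency is the fitted concentration of half-maximal effect; 0% = DMSO wells and -100% = cell-free medium wells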
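Viability of IDH1-knockdown HT-1080 fibrosarcoma cells was assessed by CellTiter-Glo after 48 h at 37 °C with titrated compound; concentration-effect curves were classified by fit quality and response size.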
The depositor's hits bear a star; ? = inconclusive; nt = no result given; ! = not confirmed by another sample. The list is not random: actives were taken first. Their share in the collection is about 19%. Unless noted, calls come from the whole dose curve; as a rule, active = well fitted curve in the direction sought with a large enough effect; inconclusive = small, poorly fitted or top-dose-only effect, or another doubt; inactive = no such curve, though single readings can be large; an effect the other way counts as inactive or inconclusive. Unless noted, % is set by controls: 0 for no effect and ±100 for the full control effect.

SMILES | DT40 TDP1 no CPT | DT40 TDP1 CPT | HT1080NT lethal | ELG1 DNA repair | IL-1B inflam inh | HT1080 IDH1KD tx
COc1cc(C2C(C#N)=C(N)N(N(C)C)C3=C2C(=O)CCC3)ccc1O (stereo not given) | -8.9% | 4.3% | 0.5% | ? | 14.1 | 5.0%
CN(C(=O)c1cccc(NC(=O)Cc2ccc(NC(=O)C3CCN(C(=O)C4CCCCC4)CC3)cc2)c1)C1CCCC1 | ? | ? | -0.5% | nt | 47.6 | -21.3%
O=C(NCCCn1cccn1)c1cc(COc2ccc(F)cc2Cl)on1 | -8.0% | -23.3% | 7.1% | ? | 23.4 | 7.7%
COc1ccc(/C=N/n2cnnc2SCc2ccccc2)cc1 | 20.6µM* | ? | -17.3% | 6.2% | -19.6 | -11.9%
CCS(=O)(=O)N1CCc2cc(C(=O)NCc3ccc(Cl)cc3)ccc21 | 16.4µM* | ? | nt | nt | nt | nt
CC(C)Cn1nc(C(=O)Nc2nnc(C3CC3)s2)c2ccccc2c1=O | ? | ? | 1.8% | -15.4% | -1.8 | 6.0%
CCN(CC)S(=O)(=O)c1ccc(N2CCOCC2)c(NC(=O)CNCCc2ccccc2)c1 | 18.4µM* | 18.4µM* | -1.0% | ? | -5.1 | -0.9%
COc1ccccc1N(C)S(=O)(=O)c1ccc(C(=O)Nc2nc(C)cs2)cc1 | 0.651µM* | 1.46µM* | -0.9% | 13µM* | -16.7 | -9.1%
CSc1cccc(NC(=O)C2CCN(C(=O)c3ccccc3C)CC2)c1 | 20.6µM* | 18.4µM* | -23.3% | -20.0% | ? | -1.8%
CC(C)CN(CC(C)C)S(=O)(=O)c1cc([N+](=O)[O-])ccc1N1CCCCCC1 | 16.4µM* | ? | -5.0% | 5.9% | -20.1 | ?
O=C(Cn1c(=O)nc(-c2ccccc2)c2cc(Cl)ccc21)NCCc1ccccc1 | 2.9% | -12.3% | nt | nt | nt | nt
CN1CCN(C2=C(Cl)C(=O)C(c3cnc(N4CCCCC4)s3)=C(Cl)C2=O)CC1 | 1.64µM* | 2.06µM* | -11.7% | -4.2% | 0.0 | ?
COc1ccc(NC(=O)c2cccc(NC(=O)C(C)C)c2)c([N+](=O)[O-])c1 | 16.4µM* | ? | 4.2% | 1.3% | 1.4 | -3.5%
COc1ccc(-c2nc3ccc(C)cn3c2Cc2cccc(Cl)c2)cc1OC | 18.4µM* | ? | ? | nt | -0.1 | 18.4µM*
Cc1ccc(S(=O)(=O)N2CCCCC2)cc1C(=O)N1C(C)CCCC1C (stereo not given) | 13µM* | ? | 1.6% | ? | 0.9 | 10.6%
COc1ccc(NC(=S)N2CCCC2)c(OC)c1 | -14.2% | -18.2% | 14.4% | 0.6% | 3.3 | 5.0%
COc1ccc(N2C(=O)CCC2=O)c(OC)c1 | 25.6% | 0.2% | 16.2% | -1.4% | 2.4 | -9.4%
Oc1c(Cl)cc(Cl)cc1CNc1nccs1 | -8.6% | -0.8% | -18.6% | 7.2% | 25.2 | -13.6%
CN(C)S(=O)(=O)c1cccc(NC(=O)COC(=O)c2c[nH]c(=O)[nH]c2=O)c1 | 5.7% | 2.8% | -0.8% | 22.7% | -1.0 | 1.6%
O=S(=O)(c1ccccc1)N1N=C(c2cccs2)CC1c1ccc(Br)cc1 (stereo not given) | 14.6µM* | 23.1µM* | 10.3% | -8.1% | -0.1 | 6.9%
CCOC(=O)c1cnc(-n2nc(C)cc2C)nc1NC | ? | ? | 7.08µM* | -9.7% | -14.0 | ?
Cc1ccc(-c2nn(-c3ccc(F)cc3)c3c2cnc2cc(F)c(F)cc23)cc1 | ? | -1.3% | nt | nt | nt | nt
COc1ccc(OC)c(-c2csc(NC(=O)Cc3ccccc3)n2)c1 | ? | ? | ? | -24.3% | -9.6 | ?
NC(=S)N/N=C/c1ccc(C23CC4CC(CC(C4)C2)C3)cc1 | 3.66µM* | 9.2µM* | ? | 4.7% | 16.2 | ?
OCC1O[C@@H](OC2C(O)C(CO)O[C@@]2(CO)O[C@@H]2OC(CO)C(O)C(O)C2O)C(O)C(O)C1O (stereo not given in full) | -8.4% | -1.6% | nt | nt | nt | nt
SMILES | DT40 TDP1 no CPT | DT40 TDP1 CPT | HT1080NT lethal | ELG1 DNA repair | IL-1B inflam inh | HT1080 IDH1KD tx
O=C(COc1cccc2c1CCN(Cc1ccccc1)C2=O)NCc1ccco1 | -0.4% | 6.8% | -1.1% | ? | -5.4 | -1.7%
O=C(NC1CCCCC1)C(c1ccnc2ccccc12)n1c(=O)c(-c2ccccc2)nc2ccccc21 (stereo not given) | 13µM* | 10.3µM* | 13µM* | nt | 54.7 | 11.6µM*
COc1ccc(NC(=O)CSc2nc(-c3cc(OC)c(OC)c(OC)c3)[nH]c2-c2ccc(F)cc2)cc1 | 23.1µM* | ? | nt | nt | nt | nt
COc1ccccc1NC(=O)CSc1ccc(-c2ccc(-n3ccnc3)cc2)nn1 | 13µM* | 20.6µM* | -11.9% | ? | -12.5 | -15.2%
COC(=O)C1=C(C)N(Cc2ccccc2)C(=S)N[C@H]1c1cccc(C(F)(F)F)c1 | ? | ? | -22.4% | 6.0% | ? | ?
O=C(NNc1cccc(Cl)n1)Nc1ccccc1F | -25.7% | -15.8% | -1.2% | 17.0% | 4.6 | -0.4%
Cc1ccc(S(=O)(=O)Nc2cc(-c3nn(C)c(=O)c4ccccc34)ccc2N2CCOCC2)cc1 | ? | ? | ? | ? | 18.3 | 10µM*
CSc1ccc(C(=O)Nc2cc(S(=O)(=O)N3CCOCC3)ccc2N2CCOCC2)cc1[N+](=O)[O-] | -24.9% | -24.6% | 4.2% | nt | -16.6 | -0.3%
CC(O)c1nc2ccccc2n1CCCc1ccccc1 (stereo not given) | -24.8% | 18.4µM* | -24.2% | 8.3% | -7.6 | -3.9%
Cc1ccc(Oc2nnc(-c3cccs3)c3ccccc23)cc1C | ? | 18.4µM* | ? | -5.8% | -23.2 | ?
CCc1nnc(NC(=O)c2ccc(Br)o2)s1 | -1.2% | -1.7% | 8.7% | ? | -13.5 | 9.6%
O=C(NCCCN1CCOCC1)c1ccc(Sc2cccc(Cl)c2)c([N+](=O)[O-])c1 | 20.6µM* | ? | -8.0% | 10.2% | ? | -5.2%
COc1ccc(-c2nc3ccc(C)cn3c2CC(C)(C)C)cc1OC | 20.6µM* | 18.4µM* | -14.7% | nt | -12.2 | ?
CC1(C)CC(=O)C2=C(C1)Nc1ccccc1NC2c1ccc([N+](=O)[O-])cc1 (stereo not given) | -8.4% | 1.1% | 15.4% | nt | -0.3 | 2.6%
